The list is not random: actives were taken first. Their share in the collection is about 19%.
HT1080 IDH1KD tx: HT-1080 IDH1 knockdown cell toxicity (counter line); Potency, µM (series often up to 46.1 µM), for the others: top-dose activity, negative = toxicity, actives largely listed as cytotoxic; HT-1080 IDH1 knockdown viability, ATP luminescence, 48 h; AID 686971; 2% of 360,000 active;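 note: potency is the fitted concentration of half-maximal effect; 0% = DMSO wells and -100% = cell-free medium wells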
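Knockdown cells (IDH1KD HT-1080) received compounds 2 h after plating at 750 cells/well and were kept 48 h at 37 °C in 5% FBS RPMI. A CellTiter-Glo luminescence read gave % activity for curve fitting.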
TDP1 cell noCPT: qHTS for Inhibitors of human tyrosyl-DNA phosphodiesterase 1 (TDP1): qHTS in cells in absence of CPT. AID 686978, 2013. DT40 Tdp1-/- hTDP1 cells, no CPT, ATP luminescence, 48 h. Potency, µM (highest dose often 46.2 µM), inactives show at the highest dose activity change, negative = growth inhibition, hits mostly inhibitors. 15% of 420,000 active; note: potency is the fitted concentration of half-maximal effect; nearly all actives have a fitted effect of over 55% in size
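Readout: luminescence from CellTiter-Glo after 30 min in the dark at RT. Cells: DT40 Tdp1-/- with stable hTDP1, 400/well. Exposure: compounds alone, ≥48 hr, 37 °C.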
IL1B secr inh: inflammasome signaling inhibition, IL-1 beta readout; 4.7% of 360,000 active; THP-1 LPS/ATP IL-1B secretion, AlphaLISA, 16 h; active compounds read low; activity change, % at 57.5 µM; in the data active = activity change below about -50%; inconclusive = mostly about -30% to -49%
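THP-1 cells pretreated 1 hr with compounds (up to 57.5 uM final), then stimulated with LPS (250 ng/mL final) plus ATP (1.25 mM final); secreted IL-1B measured by AlphaLISA after 16 hr, decreased signal indicating inhibition.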
HT1080NT lethal: kills 2HG-producing HT-1080-NT fibrosarcoma cells; Potency, µM (doses to about 46.1 µM), without a hit: top-dose activity, negative = less viability, actives largely listed as cytotoxic; HT-1080-NT fibrosarcoma viability, CellTiter-Glo ATP luminescence, 48 h; 1.6% of 360,000 active; AID 686970;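 note: NT is the 2HG producing partner of a matched IDH1 knockdown line; potency is the fitted concentration of half-maximal effect; 0% = DMSO-treated cells and -100% = media-only wells without cells; nearly all actives have a fitted effect of over 55% in size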
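Viability by CellTiter-Glo luminescence after 48 h compound exposure at 37C of HT-1080-NT cells (750/well, RPMI, 5% FBS). % activity scaled between DMSO wells and medium-only wells, then curve-fitted and categorized by curve class.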
uPA surface inh: cell surface uPA generation inhibition; cell surface uPA generation assay, qHTS; Potency, µM (titrated, usually from 38.3 µM), for the others: top-dose activity change, negative = inhibition, hits mostly inhibitors; 0.31% of 330,000 active; AID 540303; active = well fitted inhibition curve with a large enough effect; inconclusive = small, poorly fitted or top-dose-only effect; inactive = no such curve, though single readings can be large or run the other way; tested in mouse RAW 264.7 cells; note: potency is the fitted concentration of half-maximal effect; nearly all actives have a fitted effect of over 55% in size
DT40 TDP1 CPT: growth inhibition of DT40 Tdp1-/-;hTDP1 cells with camptothecin (screen for TDP1 inhibitors); chicken DT40 Tdp1-/-;hTDP1 cells + 20 nM CPT, ATP luminescence, 48 h; Potency, µM (top dose mostly 46.2 µM), for the others: at the highest dose activity change, negative = growth inhibition, hits mostly inhibitors; AID 686979; 12% of 420,000 active; note: potency is the fitted concentration of half-maximal effect; nearly all actives have a fitted effect of over 55% in size
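Cell growth measured by CellTiter-Glo luminescence after a minimum 48 h, 37 C compound exposure with 20 nM CPT in Tdp1-knockout DT40 cells stably expressing hTDP1, seeded 400/well; qHTS titration format.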
* hit, by the source's call; ? = inconclusive; . = no result given; ! = not active in a repeat; [ ] = another dose, or the depositor's remark. Unless noted, calls come from the whole dose curve; as a rule, active = well fitted curve in the direction sought with a large enough effect; inconclusive = small, poorly fitted or top-dose-only effect, or another doubt; inactive = no such curve, though single readings can be large; an effect the other way counts as inactive or inconclusive. Unless noted, % is set by controls: 0 for no effect and ±100 for the full control effect.

SMILES | HT1080 IDH1KD tx | TDP1 cell noCPT | IL1B secr inh | HT1080NT lethal | uPA surface inh | DT40 TDP1 CPT
Cc1ccc(C(=O)Nc2nc(C)c(C(=O)Nc3ccc4c(c3)CCC4)s2)cc1 | 4.1µM* | 1.3µM* | 79 | 2.3µM* | -17% | 1.3µM*
COc1ccc(CCNC(=O)c2cc(-c3ccccc3)c(N3CCOCC3)s2)c(OC)c1OC | 0% | 23µM* | -21 | -9% | -5% | 8.2µM*
Cc1[nH]nc(-c2ccc(O)cc2O)c1-c1ccc(Cl)cc1 | -29% | ? | ? | 1% | -3% | ?
O=C(CCC1N=C2c3ccccc3N=C(SCC(=O)NCc3ccco3)N2C1=O)NCc1ccco1 (stereo not drawn) | 12% | -16% | -3 | 15% | -2% | -17%
CCOc1ccc2[nH]c(C(=O)N/N=C/c3cc(OC)c(OC)c(OC)c3)cc2c1 | -6% | 16µM* | -79* | 1% | 4% | ?
Cc1cc(C)c2sc(N3CCN(C(=O)C4CC4)CC3)nc2c1 | . | 18µM* | . | . | . | 29µM*
Cc1ccccc1Nc1nc(N)nc(CN(C)c2ccccc2)n1 | -9% | ? | 3 | -3% | -9% | -19%
COc1ccc(-c2ccc(C(=O)N(C)Cc3csc(C)n3)c(N3CCC(N4CCc5ccccc5C4)CC3)n2)cc1 | . | -21% | . | . | . | 8%[9.04 µM]
Cc1ccc(N(C(=O)c2cnccn2)C(C(=O)NC2CCCCC2)c2ccc(O)cc2)cc1 (stereo not drawn) | 2% | -10% | 2 | 11% | 2% | -10%
CCOc1cc(N2CCOCC2)c(OCC)cc1NC(=O)COC(=O)c1ccc([N+](=O)[O-])o1 | 1% | -27% | 6 | -3% | -1% | 2%
CCCCN(CCCNC(=O)C1CCN(S(=O)(=O)N2CCOCC2)CC1)c1ccccc1 | -3% | 13µM* | -19 | -2% | 4% | 13µM*
Cc1[nH]c(C)c(S(=O)(=O)N2CCN(c3ccccc3F)CC2)c1C(=O)N1CCCCC1 | -11% | -19% | 0 | -14% | 0% | ?
CCCCNC(=O)c1ccccc1C(=O)NCCCC | -12% | 29µM* | 31 | ? | -2% | 29µM*
O=C(c1cc(-c2ccncc2)nc2ccc(Br)cc12)N1CCN(Cc2ccc3c(c2)OCO3)CC1 | 4% | 23µM* | -63* | 1% | -6% | ?
CC(=O)Nc1ccc(S(=O)(=O)Nc2nc3ccccc3nc2Nc2ccc(O)c(C(=O)O)c2)cc1 | 0% | 7% | 38 | 19% | -4% | 16%
COc1ccccc1OCC(=O)NCc1ccco1 | 0% | -3% | 13 | 0% | . | -21%
CC(=O)OC1CCC2(C)C(CCC3(C)C2C(=O)C=C2C4CC(C)(C(=O)OCCN5CCCCC5)CCC4(C)CCC23C)C1(C)C (stereo not drawn) | . | -8% | . | . | . | 8%
O=C(O)c1ccc(Oc2cc(Oc3ccc(C(=O)O)cc3)cc([N+](=O)[O-])c2)cc1 | 16% | -7% | -1 | 11% | 2% | -5%
Cc1ccc(C)c(C(=O)OCC(=O)Nc2cccc(S(=O)(=O)N3CCCCC3)c2)c1 | ? | 10µM* | 0 | ? | ? | 18µM*
CCCN(C(=O)COC(=O)c1nc2nc(C)cc(C)n2n1)C1CCS(=O)(=O)C1 (stereo not drawn) | 3% | 15% | 10 | 0%[9.24 µM] | -10% | 14%
O=C(C[C@H]1C(=O)N(c2ccccc2)C[C@@H]1Cc1ccccc1)Nc1ccc(Br)cc1 | -17% | 9.2µM* | -13 | -2% | . | 13µM*
CN(C)CCCN1c2ccccc2Sc2ccc3ccccc3c21 | ? | ? | -102* | -17% | -3% | ?
Cc1ccc2c(c1)/C(=C/c1ccccc1F)C(=O)N2 | -13% | ? | -5 | -12% | -3% | ?
CC(=O)NC(CC(=O)N(C)C1CCCCC1)c1ccccc1 (stereo not drawn) | 14% | -4% | 39 | 8% | 2% | 2%
Cc1nc(-c2ccccn2)nc(N(C)c2ccccc2)c1Cl | 0% | 2.6µM* | -2 | -7% | -21% | 2.6µM*
SMILES | HT1080 IDH1KD tx | TDP1 cell noCPT | IL1B secr inh | HT1080NT lethal | uPA surface inh | DT40 TDP1 CPT
CCc1ccc(-n2c(SCc3cccc(F)c3)nc3[nH]ncc3c2=O)cc1 | . | 16µM* | . | . | . | 21µM*
CN(C(=O)COC(=O)c1ccc(=O)n(Cc2ccccc2)n1)C1CCCCC1 | 7% | 7% | 0 | 7% | -13% | -17%
c1cc(-c2ccc3nncn3c2)ccc1CN1CCOCC1 | ? | -10% | -9 | 17% | . | -25%
N#C/C(C(N)=O)=C1/SC=C(c2ccccc2)N1c1ccccc1 | ? | 18µM* | -7 | 0% | -3% | ?
Cc1ccc(OCC(=O)Nc2ccc3nn(-c4ccc(C)cc4)nc3c2)cc1 | . | -8% | . | . | . | -20%
Cn1c(=O)c(=O)n(C)c2cc(NS(=O)(=O)c3ccc(Br)cc3)c(Cl)cc21 | . | ? | . | . | . | -26%
CCCCNC(=O)c1onc(CSc2ccc(Cl)cc2)c1C(=O)NCCCC | -1% | ? | ? | -11% | 2% | ?
COc1cc(-c2cc3n(C)c(C)c(CCC(=O)NC4CCC(C)CC4)c(=O)n3n2)cc(OC)c1OC (stereo not drawn) | . | 13µM* | . | . | . | 15µM*
CCOC(=O)c1cccc(NC(=O)Cn2nc(C)n3cccc3c2=O)c1 | 6% | -15% | -8 | 15% | 11% | -3%
Cc1ccc(Nc2nc(Cl)nc(N(C)C#N)n2)cc1 | ? | 23µM* | -114* | ? | -13% | ?
COc1ccc(/C=C\c2onc(C)c2S(=O)(=O)N2CCC(C(=O)Nc3ccc(Cl)cc3)CC2)cc1 | . | ? | . | . | . | -12%
CCCN(CCC)CCCNC(=O)Cn1ncc2c3ccccc3n(Cc3ccccc3F)c2c1=O | . | 23µM* | . | . | . | 16µM*
COc1ccc(CN2CCCC(C(=O)Nc3cccc(-n4cnnn4)c3)C2)c(C)c1C (stereo not drawn) | -15% | ? | -5 | -24% | -17% | ?
Cc1cccc(NC(=O)Cn2c(O)c(N=NC(N)=S)c3ccccc32)c1 | ? | 15µM* | -26 | ? | -6% | 23µM*
CC1(C(=O)NS(=O)(=O)C2CC2)CCCN(C(=O)c2ccccc2)C1 (stereo not drawn) | 7% | 2.1µM* | 3 | 4% | . | 5.2µM*
O=c1c(O)c(-c2cc(O)c(O)c(O)c2)oc2cc(O)cc(O)c12 | 0% | 18µM* | -18 | 2% | -5% | 11µM*!

Compound activity (PubChem BioAssay)
